Source: PubChem BioAssay (Corson Lab, School of Medicine, Indiana University)
This is one part of a sample in which hits are shown more often than they occur.
FECH inh – blocks human mitochondrial ferrochelatase activity | purified FECH, Ni-mesoporphyrin absorbance 550 nm | calls only at 10 µM (by protocol) | hit rate 3.3% among 20,000;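 active = enzyme reaction rate more than 3 SD below the solvent-only control wells on the same plate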;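 note: lower slope than DMSO wells means FECH inhibition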
An asterisk follows results filed as active; i = inactive; + = active, no number.

SMILES	FECH inh
O=C(Nc1ccon1)c1cccn(Cc2cccc(Cl)c2)c1=O	+
OCc1ccccc1-c1ccc2c(c1)CNCC2	i
NC(=O)c1ccc(NC(=O)c2cccn(Cc3cccc(Cl)c3)c2=O)cc1	i
CCCn1ncc(C(=O)NC(C)C(=O)Nc2ccc(F)cc2C)c1C (configuration not stated)	i
Cc1ccccc1CN1CCCN(Cc2ccc(Cl)cc2)S1(=O)=O	i
